Data on six compounds can be found in PubChem BioAssay.

The structures appear in SMILES notation. “And” between values parts separate entries of the source, which are not always exact repeats. Equal values may be shown once. The source holds several records for some structures; these can differ, active in one and inactive in another. The source made the active and inactive calls. Unless noted, the rule behind the calls is not given here.

A short description of experiment [1]: compound effects on lung adenocarcinoma cell viability – A549, calcein-AM fluorescence, 48 h, basal, profiling panel (AID 1162). Note: test concentration not given here. The note with it: higher = more signal.
A short description of experiment [2]: compound effects on differentiated 3T3-L1 adipocyte viability – cell-based, 3T3-L1 adipocytes, calcein-AM fluorescence, 48 h, basal, profiling panel (AID 1163). Note: test concentration not given here. The conditions noted are these: 3T3-L1 adipocytes viability, higher = more signal.
A short description of experiment [3]: compound effects on hepatocellular carcinoma cell viability – HepG2, calcein-AM fluorescence, 48 h, basal, profiling panel (AID 1164). Note: test concentration not given here. The conditions noted are these: higher = more signal.
The nature of experiment [4]: compound effects on multiple myeloma cell viability – MM1S, calcein-AM fluorescence, 48 h, basal, profiling panel (AID 1165).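 Note: viability of MM1S multiple myeloma cells under basal unstimulated conditions; test concentration not given here.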 The note with it: higher = more signal.
Experiment [5] can be described thus: calcein-AM signal in unstimulated myeloma cells – cell-based, calcein-AM fluorescence, 48 h, PK04 Diversity Set, profiling panel (AID 1166).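 Note: cells grown under basal conditions without added stimulus; test concentration not given here.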 The note with it: RPMI8226 myeloma viability, higher = more signal.
The nature of experiment [6]: JC-1 mitochondrial signal, unstimulated HepG2 cells – cell-based, JC-1 fluorescence, 24 h, 100 nL compound, profiling panel (AID 1167). Note: test concentration not given here. The conditions noted are these: HepG2 mitochondrial potential, higher = more signal.
Experiment [7] is described as follows: JC-1 mitochondrial signal, unstimulated adipocytes – cell-based, JC-1 fluorescence, 3T3-L1 adipocytes, 24 h, 100 nL compound, profiling panel (AID 1168). Note: test concentration not given here. The conditions noted are these: JC-1 mitochondrial fluorescence, higher = more signal, called active from +8 up or from −8 down.
Experiment [8] is described as follows: JC-1 mitochondrial signal, unstimulated myeloma cells – cell-based, JC-1 fluorescence, RPMI8226, 24 h, 100 nL compound, profiling panel (AID 1169). Note: test concentration not given here. The note with it: JC-1 mitochondrial potential fluorescence, higher = more signal.
A short description of experiment [9]: JC-1 mitochondrial signal, unstimulated MM1S myeloma – cell-based, JC-1 fluorescence, 24 h, 100 nL compound, profiling panel (AID 1170). Note: test concentration not given here. The note with it: MM1S mitochondrial potential, higher = more signal.
A short description of experiment [10]: resazurin metabolic signal in A549 cells – cell-based, resazurin fluorescence, 24 h, PK04 Diversity Set, profiling panel (AID 1171). Note: test concentration not given here. The note with it: A549 viability, higher = more signal, called active from +8 up or from −8 down. (In general: Resazurin is reduced to fluorescent resorufin, in cell work by metabolically active cells.)
Experiment [11] can be described thus: resazurin metabolic signal in HepG2 cells – cell-based, resazurin fluorescence, 24 h, PK04 Diversity Set, profiling panel (AID 1172). Note: test concentration not given here. The conditions noted are these: HepG2 viability, higher = more signal.
A short description of experiment [12]: budding yeast growth changes without added modifier – OD600, strain BY4716, 24 h, basal condition, primary screen (AID 1173). The conditions noted are these: S. cerevisiae BY4716 growth, OD600, 24 h; higher = more signal, called active from +8 up or from −8 down.
A short description of experiment [13]: viability profiling in MM1S myeloma cells – cell-based, resazurin fluorescence, basal, 24 h, PK04 Diversity Set, profiling panel (AID 1174). Note: test concentration not given here. The conditions noted are these: higher = more signal, called active from +8 up or from −8 down.
Experiment [14] concerns the target Dihydroorotate dehydrogenase (quinone), mitochondrial (Plasmodium falciparum (isolate 3D7)) (UniProt Q08210). As to the kind of experiment: inhibition of P. falciparum DHODH – biochemical, C-terminal His tag, absorbance 600 nm, primary screen (AID 1175).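 Note: recombinant parasite enzyme with a five histidine tag at its C terminus; test concentration not given here.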 The note with it: PfDHODH enzyme, DCIP absorbance 600 nm; higher = more signal, called active from +8 up or from −8 down.

A short description of experiment [15]: inhibition of PAO1 biofilm formation – strain PAO1, LB-PBS medium, absorbance 600 nm, primary screen (AID 1176). Note: test concentration not given here. The note with it: P. aeruginosa PAO1 growth/biofilm, A600, 12 h; higher = more signal.
A short description of experiment [16]: growth modulation of vineyard yeast isolate – strain RM11-1a, OD600, basal, 24 h, primary screen (AID 1177).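 Note: cultures grown under basal conditions with no added stressor; test concentration not given here.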 The note with it: S. cerevisiae RM11-1a growth, OD600, 24 h; higher = more signal, called active from +8 up or from −8 down.
Experiment [17] can be described thus: growth of efflux-deficient E. coli DRC39 – strain DRC39, OD650, 24 h, E. coli filamentation inducers, primary screen (AID 1178).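 Note: growth measured as culture turbidity by optical density at 650 nm; test concentration not given here.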 The note with it: E. coli DRC39 acrAB, higher = more signal, called active from +8 up or from −8 down.
Experiment [18] can be described thus: growth of efflux-deficient E. coli DRC39 – strain DRC39, OD650, 48 h, E. coli filamentation inducers, primary screen (AID 1179).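 Note: screen aims at cell division blockers that make cells filament.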 The note with it: E. coli DRC39 delta-acrAB growth, higher = more signal, called active from +8 up or from −8 down.
A short description of experiment [19]: viability profiling in RPMI8226 myeloma cells – cell-based, resazurin fluorescence, basal, 24 h, PK04 Diversity Set, profiling panel (AID 1180).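 Note: RPMI8826 multiple myeloma cell line at 5000 cells per well; test concentration not given here.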 The note with it: higher = more signal.
The target of experiment [20] is E3 ubiquitin-protein ligase XIAP (Homo sapiens) (UniProt P98170). The experiment is described as follows: small molecules binding XIAP protein – biophysical, small-molecule microarray, fluorescence 635 nm, primary screen (AID 1181).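 Note: score merges 667 nm emission and signal to noise over triplicate slides.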 The note with it: higher = more signal.
Chain of E3 ubiquitin-protein ligase XIAP (Homo sapiens) (P98170 whole entry, looked up): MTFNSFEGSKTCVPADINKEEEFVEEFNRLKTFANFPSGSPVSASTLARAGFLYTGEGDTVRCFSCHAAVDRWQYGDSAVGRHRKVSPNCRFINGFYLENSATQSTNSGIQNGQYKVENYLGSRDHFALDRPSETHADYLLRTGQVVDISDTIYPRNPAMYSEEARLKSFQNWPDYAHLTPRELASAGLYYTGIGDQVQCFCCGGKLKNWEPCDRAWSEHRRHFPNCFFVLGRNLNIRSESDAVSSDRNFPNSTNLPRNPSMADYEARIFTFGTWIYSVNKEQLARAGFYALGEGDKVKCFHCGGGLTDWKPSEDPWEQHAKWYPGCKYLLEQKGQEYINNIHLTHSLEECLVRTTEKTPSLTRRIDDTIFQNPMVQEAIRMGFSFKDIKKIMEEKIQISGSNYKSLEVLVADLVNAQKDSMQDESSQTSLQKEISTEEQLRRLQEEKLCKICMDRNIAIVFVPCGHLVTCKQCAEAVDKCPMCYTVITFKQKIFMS

Chain of Dihydroorotate dehydrogenase (quinone), mitochondrial (Plasmodium falciparum (isolate 3D7)) (Q08210 whole entry, looked up): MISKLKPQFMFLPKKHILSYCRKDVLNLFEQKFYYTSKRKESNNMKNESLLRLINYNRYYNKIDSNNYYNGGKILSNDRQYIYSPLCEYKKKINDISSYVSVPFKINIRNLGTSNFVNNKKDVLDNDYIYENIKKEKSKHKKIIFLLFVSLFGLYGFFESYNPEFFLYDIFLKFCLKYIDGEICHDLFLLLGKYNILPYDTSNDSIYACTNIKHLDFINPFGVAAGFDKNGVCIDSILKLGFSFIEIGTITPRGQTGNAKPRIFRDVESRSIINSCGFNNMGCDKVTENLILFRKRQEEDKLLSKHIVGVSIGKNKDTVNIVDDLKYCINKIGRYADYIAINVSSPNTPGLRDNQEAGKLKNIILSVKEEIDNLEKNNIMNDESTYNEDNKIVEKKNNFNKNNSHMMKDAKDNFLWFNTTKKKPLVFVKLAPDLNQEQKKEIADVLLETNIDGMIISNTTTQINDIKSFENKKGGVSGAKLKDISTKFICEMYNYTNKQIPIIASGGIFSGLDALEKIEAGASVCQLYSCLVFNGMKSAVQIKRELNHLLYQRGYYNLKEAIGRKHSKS

For the compound `CC(C)[Si]1(C(C)C)OCc2cc(C3CC3)nc(CCc3ccccc3)c21`, the z-score in experiment [1] is -0.351 and -0.69; in experiment [2] it was 0.193 and -0.871; in experiment [3], 0.498 and 0.203; in experiment [4] it was -2.57 and -2.81; in experiment [5] it was -0.48 and -3.77; in experiment [6], -1.5 and -2.69. The z-score in experiment [7] was -0.186 (inactive) and -0.575 (inactive); in experiment [8], -0.14 and -0.902; in experiment [9], 0.245 and -0.582; in [10], 1.12 (inactive) and 1.39 (inactive); in experiment [11], 0.983 and 1.3; in experiment [12], 1.04 (inactive) and 0.427 (inactive). Moreover, the z-score in experiment [13] was 0.905 (inactive) and 0.656 (inactive); in experiment [15], 0.338 (inactive) and 0.35 (inactive); in experiment [16], 0.534 (inactive) and 0.156 (inactive); in experiment [17], 0.428 (inactive) and -0.615 (inactive); in experiment [18], 0.26 (inactive) and -0.173 (inactive); in experiment [19] it was 0.635 and 0.355. The composite z-score was -0.092 (inactive) and -0.377 (inactive) in experiment [14]; 0.321 and -0.305 in experiment [20].
On to `C=CCN(CCCC)C(=O)C1N(CCCCCCO)C(=O)C2C(C(=O)O)C3C=CC21O3` (stereo not given), for which the z-score in experiment [1] was -0.835 and -0.441; in experiment [2], 0.221 and -0.0736; in experiment [3] it was -1 and -0.393; in experiment [4], 0.62 and 1.32; in experiment [5] it was 0.646 and -0.44; in [6], -0.253 and -0.939. The z-score in experiment [7] was 0.051 (inactive) and -0.617 (inactive); in experiment [8], 0.221 and 0.855; in experiment [9], -0.00969 and -0.273; in [10], -0.59 (inactive) and -0.439 (inactive); in [11], 0.063 and -0.938; in experiment [12], 0.569 (inactive) and 0.411 (inactive). Also, the z-score in [13] was -0.76 (inactive) and -0.768 (inactive); in experiment [15] it was 0.109 (inactive) and -0.388 (inactive); in experiment [16], -0.751 (inactive) and -0.681 (inactive); in experiment [17] it was 0.03 (inactive) and -0.0327 (inactive); in experiment [18], -0.146 (inactive) and -0.105 (inactive); in experiment [19] it was -0.704 and -0.992. In addition, the composite z-score is -0.669 (inactive) and -0.0254 (inactive) in [14]; -0.124 and 0.18 in [20].
Turning to `CCCCCN1CC=CC23O[C@@H]4C=CCCOC(=O)C4[C@H]2C(=O)N(C(C)CO)[C@@H]3C1=O` (stereo not given in full), the z-score in experiment [1] was -0.345 and -0.691; in experiment [2], 0.94 and -0.707; in experiment [3], -1.46 and -0.31; in experiment [4], 0.737 and 0.402; in [5] it was 0.254 and -0.282; in [6], -0.473 and -1.11. The z-score is -0.354 (inactive) and -0.522 (inactive) in [7]; 0.861 and -0.0156 in experiment [8]; -0.141 and 0.641 in experiment [9]; 1.08 (inactive) and 0.713 (inactive) in experiment [10]; 1.77 and 0.86 in experiment [11]; -0.252 (inactive) and 1 (inactive) in experiment [12]. The z-score in [13] is 1.24 (inactive) and -0.0383 (inactive); in experiment [15] it was -0.193 (inactive) and 0.0683 (inactive); in [16] it was -0.0686 (inactive) and 0.825 (inactive); in [17], 0.213 (inactive) and 0.0972 (inactive); in [18], -0.123 (inactive) and -0.105 (inactive); in experiment [19] it was 1.18 and -0.0579. Further, the composite z-score in [14] is -1.97 (inactive) and -0.391 (inactive); in [20], 0.216 and -0.323.
Consider `COC(=O)C1=C(C)N(Cc2ccccc2)[C@]23O[C@](C(=O)OC)(C(=O)N2[C@@H]1c1ccccc1)[C@@H](c1ccccc1)[C@@H]3C(=O)c1ccccc1`, for which the z-score in experiment [1] was 0.668 and 0.418; in experiment [2] it was 1.64 and 0.204; in experiment [3], 0.344 and 0.832; in experiment [4], 0.54 and 0.391; in [5], -0.0139 and 0.294; in experiment [6], 2.68 and 2.31. Also, the z-score in experiment [7] is 1.13 (inactive) and 0.417 (inactive); in experiment [8] it was 0.535 and -0.253; in experiment [9], -0.00272 and 0.667; in [10] it was 0.266 (inactive) and 1.05 (inactive); in experiment [11], 1.07 and 0.475; in experiment [12] it was -1.84 (inactive) and -0.926 (inactive). Moreover, the z-score is 0.876 (inactive) and 0.459 (inactive) in experiment [13]; -0.0933 (inactive) in [15]; -1.37 (inactive) and -0.224 (inactive) in [16]; -0.603 (inactive) and 0.788 (inactive) in [17]; -0.263 (inactive) and 0.547 (inactive) in experiment [18]; 0.56 and 0.48 in experiment [19]. Also, the composite z-score was 0.78 (inactive) and 0.324 (inactive) in [14]; -0.209 and 0.0264 in [20].
For `C[C@@]1([C@@H](NC(=O)Cc2ccccc2)c2ccc(-c3ccccc3)cc2)C[C@H]1C1CCCCC1`, the z-score in experiment [1] was -2.72 and -1.23 and -1.42; in experiment [2] it was 0.765 and -0.0714 and -0.863; in [3] it was -2.87 and -0.861 and -0.802; in [4], -2.91 and -1.81 and -2; in experiment [5], -4.81 and -1.41 and -1.24; in [6] it was -3.9 and -0.895 and 0.848. Moreover, the z-score in experiment [7] is 0.111 (inactive) and -0.332 (inactive) and -1.75 (inactive); in experiment [8] it was -0.936 and -0.586 and -0.431; in [9] it was -1.71 and 0.0165 and -1.06; in experiment [10] it was -0.609 (inactive) and 3.96 (inactive) and -0.816 (inactive); in [11] it was -1.11 and 1.82 and -1; in experiment [12] it was 0.332 (inactive) and 0.351 (inactive) and 1.3 (inactive). The z-score was -0.506 (inactive) and 1.03 (inactive) and -1.05 (inactive) in experiment [13]; 2.92 (inactive) and 1.4 (inactive) and 1.18 (inactive) in [15]; 1.75 (inactive) and 0.465 (inactive) and 1.58 (inactive) in experiment [16]; -0.305 (inactive) and -0.278 (inactive) and -1.43 (inactive) in experiment [17]; -0.0393 (inactive) and -0.777 (inactive) and -0.74 (inactive) in experiment [18]; -3.36 and 2.84 and -1.47 in experiment [19]. For the same compound, the composite z-score in [14] was -4.04 (inactive) and -0.594 (inactive) and -0.535 (inactive); in experiment [20], 0.102 and 0.0464 and -0.02.
In the case of `COC(=O)[C@@]1(Cc2ccccc2)[C@H]2c3cc(C(=O)N(C)C)n(Cc4ccc(C)c(F)c4F)c3C[C@H]2CN1C(=O)c1ccccc1`, the z-score in experiment [1] is -3.17 and -1.66; in experiment [2] it was 0.42 and 0.702; in [3], -2.78 and -1.77; in experiment [4] it was -3.27 and -3.16; in experiment [5], -4.73 and -4.71; in experiment [6], -2.92 and -1. Besides, the z-score was -1.35 (inactive) and -1.29 (inactive) in experiment [7]; -0.926 and -0.872 in experiment [8]; -3 and -1.7 in experiment [9]; -3.06 (inactive) and -1.94 (inactive) in [10]; -2.95 and -1.72 in experiment [11]; -0.265 (inactive) and 0.53 (inactive) in experiment [12]. Also, the z-score in experiment [13] is -9.12 (active) and -3.68 (inactive); in experiment [15] it was 3.02 (inactive) and 2.16 (inactive); in experiment [16], 0.526 (inactive) and 0.401 (inactive); in experiment [17], -0.347 (inactive) and -1.25 (inactive); in [18], -0.834 (inactive) and -0.836 (inactive); in experiment [19], -6.06 and -3.79. Also, the composite z-score in experiment [14] was -3.37 (inactive) and -0.0662 (inactive); in experiment [20], 0.188 and 0.122.
